The text below walks through data of PubChem BioAssay (NCATS).

The structures appear in SMILES notation. Records with an inconclusive call do not appear. A number with no mark means an inactive call. Activity calls are given as the source filed them. Unless noted, calls come from the whole dose curve; as a rule, active = well fitted curve in the direction sought with a large enough effect; inconclusive = small, poorly fitted or top-dose-only effect, or another doubt; inactive = no such curve, though single readings can be large; an effect the other way counts as inactive or inconclusive.

A short description of test [1]: qHTS for Inhibitors of the Functional Ribonucleoprotein Complex (vRNP) of Lassa (LASV) Arenavirus: Viability assay - alamar blue signal for LASV Primary Screen (AID 1347083; calls by dose curve; tested in HEK293 reporter line; note: series mostly up to about 57 µM; % is set by controls: 0 for no effect and ±100 for the full control effect; nearly all actives have a fitted effect of over 80% in size). In general terms: In qHTS, concentration-response curves come from the screen itself.
Test [2] is described as follows: qHTS for Inhibitors of the Functional Ribonucleoprotein Complex (vRNP) of Lymphocytic Choriomeningitis Arenaviruses (LCMV): Viability assay - alamar blue signal for LCMV Primary Screen (AID 1347085; calls by dose curve; tested in HEK293 reporter line; note: series mostly up to about 57 µM; % is set by controls: 0 for no effect and ±100 for the full control effect; nearly all actives have a fitted effect of over 80% in size).
Test [3] has as its target Nucleoprotein (Lymphocytic choriomeningitis virus (strain Armstrong)) (UniProt P09992). Nature of the test: qHTS for Inhibitors of the Functional Ribonucleoprotein Complex (vRNP) of Lymphocytic Choriomeningitis Arenaviruses (LCMV): LCMV Primary Screen - GLuc reporter signal (AID 1347086; calls by dose curve; note: series mostly up to about 57 µM; % is set by controls: 0 for no effect and ±100 for the full control effect; nearly all actives have a fitted effect of over 70% in size).
Test [4] can be described thus: qHTS of pediatric cancer cell lines to identify multiple opportunities for drug repurposing: Primary screen for TC32 cells (AID 1347089). Note: % is set by controls: 0 for no effect and ±100 for the full control effect; nearly all actives have a fitted effect of over 60% in size. A digest of the protocol:
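Luminescent ATP read-out (CellTiter-Glo) of metabolically active TC32 cells after 48 h exposure. Concentration-response curves came from 11-point (MIPE, 0.78 nM–46 µM) or 8-point (NPC, 0.59 nM–46 µM) primary titrations; follow-up used 11 points.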

Test [5] is described as follows: qHTS of pediatric cancer cell lines to identify multiple opportunities for drug repurposing: Primary screen for DAOY cells (AID 1347090).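 Note: series mostly up to about 46 µM; plate controls were DMSO for no effect and bortezomib for full effect; nearly all actives have a fitted effect of over 55% in size.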 Put shortly:
(§1)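 Eight- or eleven-point concentration series, 48 h treatment at 37 degrees C in growth media; readout CellTiter-Glo luminescence. Potency and efficacy were taken from the concentration-response curves.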

Test [6] can be described thus: qHTS of pediatric cancer cell lines to identify multiple opportunities for drug repurposing: Primary screen for A673 cells (AID 1347092). Note: % is set by controls: 0 for no effect and ±100 for the full control effect; nearly all actives have a fitted effect of over 45% in size. Put shortly:
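Cell viability of A673 measured by CellTiter-Glo ATP luminescence after 48 hours compound exposure. Dilution series spanned 0.78 nM to 46 µM (MIPE, 11-point) or 0.59 nM to 46 µM (NPC, 8-point); bortezomib 2.3 uM positive control.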

Test [7] in a line: qHTS of pediatric cancer cell lines to identify multiple opportunities for drug repurposing: Primary screen for SK-N-MC cells (AID 1347093).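 For activity change, negative = cytotoxic: series mostly up to about 46 µM; plate controls were DMSO neutral control for no effect and bortezomib for full effect.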 Note: potency is the fitted concentration of half-maximal effect. A digest of the protocol:
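Metabolically active cells were quantified by ATP-dependent luminescence (CellTiter-Glo, 15 min at room temperature) following 48 h treatment. Cells had been plated at 500-1,000 per well and settled for 5 h beforehand.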

Test [8] is described as follows: qHTS of pediatric cancer cell lines to identify multiple opportunities for drug repurposing: Primary screen for SJ-GBM2 cells (AID 1347091).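 Note: plate controls were DMSO neutral control for no effect and bortezomib for full effect.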 Put shortly:
as §1

A short description of test [9]: qHTS of pediatric cancer cell lines to identify multiple opportunities for drug repurposing: Primary screen for BT-37 cells (AID 1347094).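 For activity change, negative = cytotoxic: series mostly up to about 57 µM; plate controls were DMSO for no effect and bortezomib for full effect.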 Note: potency is the fitted concentration of half-maximal effect. Put shortly: (§2)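 Cells seeded at 500-1,000 cells/well in growth media, rested 5 hours at 37 degrees C, 5% CO2, then dosed; MIPE compounds at 11-point (from 0.78 nM) and NPC at 8-point (from 0.59 nM) final concentrations. Viability by CellTiter-Glo luminescence after 48 hours.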

A short description of test [10]: qHTS of pediatric cancer cell lines to identify multiple opportunities for drug repurposing: Primary screen for NB-EBc1 cells (AID 1347095).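 For activity change, negative = cytotoxic: plate controls were DMSO neutral control for no effect and bortezomib for full effect.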 Note: potency is the fitted concentration of half-maximal effect. Put shortly: as §2

Sequence of Nucleoprotein (Lymphocytic choriomeningitis virus (strain Armstrong)) (P09992 whole entry, looked up): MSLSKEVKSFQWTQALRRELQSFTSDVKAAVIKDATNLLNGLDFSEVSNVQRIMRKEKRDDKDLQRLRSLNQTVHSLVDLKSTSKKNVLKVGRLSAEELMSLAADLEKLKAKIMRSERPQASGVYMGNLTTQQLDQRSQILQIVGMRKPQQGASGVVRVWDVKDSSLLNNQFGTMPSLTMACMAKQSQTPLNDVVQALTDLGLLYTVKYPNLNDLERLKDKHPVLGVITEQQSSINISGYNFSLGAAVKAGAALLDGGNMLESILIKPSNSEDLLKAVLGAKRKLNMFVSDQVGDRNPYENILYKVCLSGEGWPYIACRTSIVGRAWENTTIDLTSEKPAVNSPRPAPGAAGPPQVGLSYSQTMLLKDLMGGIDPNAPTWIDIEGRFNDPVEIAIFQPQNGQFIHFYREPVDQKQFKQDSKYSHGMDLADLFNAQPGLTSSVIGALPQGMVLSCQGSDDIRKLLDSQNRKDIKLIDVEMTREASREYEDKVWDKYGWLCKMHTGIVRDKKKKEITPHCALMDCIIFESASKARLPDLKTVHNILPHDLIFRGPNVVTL

Take `O=C(O)c1ccc2[nH]cc(CCCCN3CC=C(c4ccccc4)CC3)c2c1`: the Potency result in test [1], in [2], in test [3], in [4], in test [5] and in test [6] was “inactive” throughout. Besides, the Potency entry in [7] was “inactive”.

Consider `COc1ccc2c(c1OC)CN1CCc3cc4c(cc3C1C2)OCO4` (stereo not given), for which the Potency result in test [1], in test [2], in [3], in [4], in test [5] and in test [8] was “inactive” each time. The Potency entry in test [10] was “inactive”. The Potency in test [9] is 17.2 µM (active).

For the compound `CNCC(O)c1ccc(O)cc1` (stereo not given), the Potency entry in [1], in [2], in test [3], in test [4], in test [5] and in test [6] was “inactive” each time. Also, the Potency result in test [7] and in test [10] was “inactive” in each case.

For `NCC1(CC(=O)O)CCCCC1`, the Potency entry in [1], in test [2], in test [3], in test [4], in [5] and in test [6] was “inactive” in each case. Besides, the Potency entry in test [7], in [9] and in test [10] was “inactive” each time.

As to `CC(C)(C)NCC(O)c1cc(Cl)c(N)c(Cl)c1` (stereo not given), the Potency result in test [1], in test [2], in test [3], in test [4], in [5] and in test [6] was “inactive” throughout. Further, the Potency result in [7], in test [9] and in test [10] was “inactive” each time.

`Cc1cccc(C)c1NC(=O)CN1CCCC1=O`: the Potency result in [1], in [2], in test [3], in test [4], in test [5] and in test [6] was “inactive” throughout. Further, the Potency entry in test [7], in test [9] and in [10] was “inactive” throughout.

As to `CC(C)(C)CC(C)(C)c1ccc(O)cc1`, the Potency result in test [1], in test [2], in test [3], in test [4] and in [5] was “inactive” throughout. Further, the results for the Potency in test [7] and in [10] were 27.3 µM (active) and 30.6 µM (active), respectively.

`CN(C)[C@@H]1C(=O)C(C(N)=O)=C(O)[C@@]2(O)C(=O)C3=C(O)c4c(O)cccc4[C@@](C)(O)[C@H]3C[C@@H]12`: the Potency entry in [1], in [2], in test [3], in test [4], in test [5] and in [6] was “inactive” each time. Moreover, the Potency result in test [7] and in test [10] was “inactive” throughout.

Consider `O=c1oc2ccccc2c(O)c1C(CC(O)c1ccc(-c2ccc(Br)cc2)cc1)c1ccccc1` (stereo not given), for which the Potency entry in [1], in test [2], in test [3], in test [4], in test [5] and in [6] was “inactive” each time. Also, the Potency result in [9] and in [10] was “inactive” throughout.

On to `CCN(CC)CCOC(=O)C(O)(c1ccccc1)c1ccccc1`, for which the Potency result in test [1], in test [2], in [3], in test [4], in test [5] and in [6] was “inactive” throughout. The Potency entry in [7], in test [9] and in test [10] was “inactive” each time.

As to `CCOP(=S)(OCC)Oc1cc(C)nc(C(C)C)n1`, the Potency entry in [1], in test [2], in test [3], in test [4], in [5] and in test [6] was “inactive” throughout. The Potency result in test [7] and in test [10] was “inactive” in each case.

Take `NCC(CC(=O)O)c1ccc(Cl)cc1` (stereo not given): the Potency entry in test [1], in test [2] and in test [3] was “inactive” each time. The activity change, negative = cytotoxic in test [4] is 1.72% [at 0.594 µM]; in test [5], -6.69% [at 0.597 µM]; in test [6], -10.9% [at 0.597 µM]; in [10], -3.28% [at 0.597 µM].

For the compound `CC(CCc1ccccc1)NC(C)C(O)c1ccc(O)cc1` (stereo not given), the Potency entry in test [1], in test [2], in test [3], in [4], in test [5] and in test [6] was “inactive” each time. Moreover, the Potency entry in test [9] and in test [10] was “inactive” throughout.

`C=C1CC[C@@]2(O)[C@H]3Cc4ccc(O)c5c4[C@@]2(CCN3CC2CC2)[C@H]1O5`: the Potency entry in test [1], in test [2], in [3], in [4], in [5] and in [6] was “inactive” each time. In addition, the Potency result in test [7] and in test [10] was “inactive” throughout.

Regarding `COC[C@@H](NC(C)=O)C(=O)NCc1ccccc1`, the Potency result in [1], in [2], in [3], in test [4], in test [5] and in test [6] was “inactive” in each case. Also, the Potency result in test [9] and in [10] was “inactive” each time.

Take `CC(C)=CC1C(C(=O)OCc2cccc(Oc3ccccc3)c2)C1(C)C` (stereo not given): the Potency result in test [1], in [2], in test [3], in test [4], in test [5] and in test [6] was “inactive” each time. In addition, the Potency entry in test [7] and in [10] was “inactive” throughout.

In the case of `CC[N+]1(C)CCCC(OC(=O)C(O)(c2ccccc2)c2ccccc2)C1` (stereo not given), the Potency result in [1], in test [2], in [3], in test [4], in test [5] and in test [6] was “inactive” each time. Moreover, the Potency result in test [7], in test [9] and in [10] was “inactive” in each case.

On to `O=P1(NCCCl)OCCCN1CCCl` (stereo not given), for which the Potency result in test [1], in [2], in [3], in test [4], in test [5] and in test [7] was “inactive” in each case. Further, the Potency entry in test [10] was “inactive”.

In the case of `O=C1CC[C@@]2(O)[C@H]3Cc4ccc(O)c5c4[C@@]2(CCN3CC2CC2)[C@H]1O5`, the Potency result in [1], in test [2], in [3], in [4], in test [5] and in [6] was “inactive” throughout. Also, the Potency entry in test [9] and in [10] was “inactive” throughout.

As to `CC(C)=CCOc1c2occc2cc2ccc(=O)oc12`, the Potency entry in test [1], in test [2], in test [3], in test [4], in [5] and in test [6] was “inactive” in each case. Also, the Potency entry in test [7] and in [10] was “inactive” in each case.

With `CC[C@@H](CO)NC(=O)[C@@H]1C=C2c3cccc4[nH]cc(c34)C[C@H]2N(C)C1`, the Potency entry in test [1], in [2], in test [3], in test [4], in [5] and in test [6] was “inactive” in each case. The Potency result in test [7], in test [9] and in test [10] was “inactive” throughout.

As for `Cc1cc(SCc2sc(-c3ccc(C(F)(F)F)c(F)c3)nc2C)ccc1OCC(=O)O`, the Potency entry in test [1], in test [2], in test [3], in test [4], in [5] and in [6] was “inactive” in each case.

On to `CN1C(=S)CN=C(c2ccccc2)c2cc(Cl)ccc21`, for which the Potency entry in test [1], in [2], in test [3], in test [4], in [5] and in test [6] was “inactive” throughout. Also, the Potency entry in test [7], in test [9] and in test [10] was “inactive” throughout.

As for `CCCC1CCCCN1` (stereo not given), the Potency result in test [1], in test [2], in test [3], in [4], in test [5] and in [6] was “inactive” in each case. The Potency result in [7] and in test [10] was “inactive” in each case.

As to `C[C@]12C/C(=C/O)C(=O)C[C@@H]1CC[C@@H]1[C@@H]2CC[C@@]2(C)[C@H]1CC[C@]2(C)O`, the Potency entry in [1], in test [2], in [3], in [4] and in [5] was “inactive” in each case. The Potency in test [7] is 23.7 µM (active).

As to `CCCC(C)(COC(N)=O)COC(=O)NC(C)C` (stereo not given), the Potency entry in [1], in test [2], in test [3], in test [4], in test [5] and in test [6] was “inactive” each time. The Potency entry in test [7] and in test [10] was “inactive” in each case.

As for `CCCN1CCC[C@@H]2Cc3nc(N)ncc3C[C@H]21`, the Potency entry in test [1], in [2], in [3], in [4], in [5] and in test [6] was “inactive” each time. In addition, the Potency result in test [7], in [9] and in [10] was “inactive” throughout.

For the compound `NN=C(N)N`, the Potency result in test [1], in [2], in [3], in test [4], in [5] and in test [6] was “inactive” in each case. Also, the Potency entry in test [7], in test [9] and in [10] was “inactive” throughout.
